Assay [1] is described as follows: TOX21_p53_BLA_p2_viability: Viability Assessment in the Tox21 HCT-116 p53 Agonism Beta-lactamase Assay, Phase 2 (AID 2283591).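 Further: compound exposure lasted 16 h at 37 °C; actives lower the ATP signal meaning cytotoxicity.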 Put shortly: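 HCT-116 p53-bla cells (4000/well) rested 5 h at 37C, then received compounds in DMSO (217-fold dilution) for 16 h at 37C, 5% CO2. After the CCF4 read, CellTiter-Glo was added; ATP luminescence was read after 30 min at room temperature.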

Assay [2] has as its target Cellular tumor antigen p53 (Homo sapiens) (UniProt P04637). Put plainly: TOX21_p53_BLA_p2_ratio: Tox21 HCT-116 p53 Agonism Beta-lactamase Assay, Ratio, Phase 2 (AID 2283592). Put shortly:
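Ratio endpoint: beta-lactamase cleavage of CCF4-AM, blue (460 nm) over green (530 nm). HCT116 reporter line; 16 h treatment, 37C; substrate 2 h RT.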

Assay [3] shares this target. Description: TOX21_p53_BLA_p3_ratio: Tox21 HCT-116 p53 Agonism Beta-lactamase Assay, Ratio, Phase 3 (AID 2283596). Put shortly: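 Cells were seeded at 4000/well, rested 5 h at 37C, then dosed with DMSO compound solutions (217-fold dilution) for 16 h. CCF4-AM substrate was loaded for 2 h at room temperature, and the 460/530 nm emission ratio was fitted for gain of signal versus DMSO.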

Assay [4] can be described thus: TOX21_p53_BLA_p4_viability: Viability Assessment in the Tox21 HCT-116 p53 Agonism Beta-lactamase Assay, Phase 4 (AID 2283597).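 Further: hits lower the luminescence signal meaning cytotoxicity.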 Put shortly:
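Cytotoxicity was inferred from loss of CellTiter-Glo luminescence. HCT116 cells had been dosed with compounds after 5 h plating, incubated 16 h at 37C and 5% CO2, and exposed to the CCF4-AM substrate for 2 h.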

Assay [5] addresses Cellular tumor antigen p53 (Homo sapiens) (UniProt P04637). Description: TOX21_p53_BLA_p5_ratio: Tox21 HCT-116 p53 Agonism Beta-lactamase Assay, Ratio, Phase 5 (AID 2283599). Put shortly:
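HCT-116 cells carrying a p53-inducible beta-lactamase reporter were seeded at 4000 cells/well and dosed after 5 h with compound in DMSO (217-fold dilution). After 16 h at 37C, CCF4-AM substrate was added for 2 h, and the 460/530 nm emission ratio was scored as gain-of-signal versus DMSO.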

For assay [6] the target is unchanged. Description: TOX21_p53_BLA_p4_ratio: Tox21 HCT-116 p53 Agonism Beta-lactamase Assay, Ratio, Phase 4 (AID 2283601). Put shortly: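 HCT116 cells carrying an inducible beta-lactamase reporter were plated at 4000 cells/well, rested 5 h, then exposed to compounds in DMSO (217-fold dilution) for 16 h at 37C. CCF4-AM substrate was loaded 2 h at room temperature; 460/530 nm emission ratio scored gain-of-signal versus DMSO.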

Assay [7] is described as follows: TOX21_p53_BLA_p3_viability: Viability Assessment in the Tox21 HCT-116 p53 Agonism Beta-lactamase Assay, Phase 3 (AID 2283593).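 Further: cells exposed to compound for 16 h before reading.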 Put shortly: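 HCT-116 cells (4000/well) rested 5 h at 37C, then got DMSO compounds by pin tool (217-fold dilution) for 16 h at 37C, 5% CO2. After the bla read, CellTiter-Glo was added and luminescence read at 30 min, room temperature.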

The nature of assay [8]: TOX21_p53_BLA_p5_viability: Viability Assessment in the Tox21 HCT-116 p53 Agonism Beta-lactamase Assay, Phase 5 (AID 2283600). Put shortly:
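Luciferase-coupled ATP quantitation of cells treated for 16 h (37C, 5% CO2) with test chemicals delivered in DMSO via a 217-fold dilution; 4000 cells/well; reagent incubated 30 min at room temperature before luminescence reading.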

Assay [9] can be described thus: UKN5_HCS_SBAD2_cell_viability: Viability Assessment in the University of Konstanz (UKN) Leist Lab Neurite Outgrowth Assay in human iPSC-derived immature Dorsal Root Ganglia Neurons (UKN5) (AID 2284056; active means hit-call score of the fitted dose curve at least 0.9, where 1 is the maximum; inactive means score below 0.9). Put shortly: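 iPSC-derived immature peripheral neurons (SBAD2) seeded on Matrigel with CHIR99021, SU5402 and DAPT, dosed 1 h later for 24 h. Viability from Hoechst H-33342 and calcein-AM live staining, high-content imaging; bidirectional fit versus DMSO.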

Assay [10] can be described thus: UKN5_HCS_SBAD2_neurite_outgrowth: University of Konstanz (UKN) Leist Lab Neurite Outgrowth Assay in human iPSC-derived immature Dorsal Root Ganglia Neurons (UKN5) (AID 2284070; active means hit-call score of the fitted dose curve at least 0.9, where 1 is the maximum; inactive means score below 0.9). As to conditions: actives raise or lower the signal. Put shortly:
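Cryopreserved SBAD2 peripheral neurons were seeded at 100.000 cells/cm2 in N2-S/KSR medium containing CHIR99021, SU5402 and DAPT, then exposed to compounds for 24 h. Neurite area from calcein-AM high-content imaging was fitted bidirectionally against DMSO.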

Assay [11] can be described thus: UKN4_HCS_LUHMES_neurite_outgrowth: University of Konstanz (UKN) Leist Lab Neurite Outgrowth Assay in human LUHMES cells (UKN4) (AID 2284206; active means hit-call score of the fitted dose curve at least 0.9, where 1 is the maximum; inactive means score below 0.9). As to conditions: actives raise or lower the signal. Put shortly: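 Read-out: calcein-AM neurite area by high-content fluorescence imaging, with Hoechst H-33342 viability counterstain, after 24 h chemical exposure of day-2 differentiated LUHMES cells. Activity fitted bidirectionally against DMSO baseline.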

A short description of assay [12]: IUF_NPC1a_proliferation_area_72hr: Leibniz Research Institute for Environmental Medicine (IUF) 72-hour Neural Progenitor Cell Proliferation Area Assay (NPC1a) (AID 2284208; active means hit-call score of the fitted dose curve at least 0.9, where 1 is the maximum; inactive means score below 0.9). Put shortly: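 Read-out: increase in sphere area over 72 h by automated phase-contrast imaging, fitted in positive direction versus DMSO baseline. One hNPC sphere (0.25-0.35 mm) per well in EGF/FGF medium; growth-factor withdrawal served as positive control.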

The nature of assay [13]: IUF_NPC1_viability_72hr: Viability Assessment at 72 hours in the Leibniz Research Institute for Environmental Medicine (IUF) Neural Progenitor Cell Proliferation Assay (NPC1) (AID 2284209; active means hit-call score of the fitted dose curve at least 0.9, where 1 is the maximum; inactive means score below 0.9). Put shortly:
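Alamar blue fluorescence (RFU) after 72 h exposure, normalized to DMSO baseline. hNPC spheres from GW 16-19 fetal cortex, single sphere per well in growth-factor medium; no compound renewal.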

Assay [14] can be described thus: UKN4_HCS_LUHMES_cell_viability: Viability Assessment in the University of Konstanz (UKN) Leist Lab Neurite Outgrowth Assay in human LUHMES cells (UKN4) (AID 2284232; active means hit-call score of the fitted dose curve at least 0.9, where 1 is the maximum; inactive means score below 0.9). Put shortly: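 Day-2 differentiated LUHMES, 30000 cells/well, dosed ~30 min–2 h post-seeding; 24 h treatment incl. staining; Hoechst H-33342 + calcein-AM at 23.5 h; HCS imaging; DMSO-normalized, bidirectional fit.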

Assay [15] in a line: UKN2_HCS_IMR90_cell_viability: Viability Assessment in the University of Konstanz (UKN) Leist Lab Neural Crest Cell Migration Assay in human induced IMR90 Pluripotent Stem Cells (UKN2) (AID 2284233; active means hit-call score of the fitted dose curve at least 0.9, where 1 is the maximum; inactive means score below 0.9;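 further: viability of neural crest cells differentiated from IMR90 iPSC measured by calcein-AM fluorescence imaging; cells exposed to compound for 24 h after a 24 h migration phase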). Put shortly:
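cMINC format, iPSC-derived neural crest (IMR90); 24 h migration (EGF/FGF, N2-S), then 24 h toxicant. Calcein-AM/H-33342 stain 30 min; fluorescence intensity by HCS; DMSO-normalised, bidirectional fitting.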

A short description of assay [16]: IUF_NPC2c_oligodendrocyte_migration_120hr: Leibniz Research Institute for Environmental Medicine (IUF) 120-hour Neural Progenitor Cell Migration Assay for Oligodendrocyte Migration (NPC2c) (AID 2284297; active means hit-call score of the fitted dose curve at least 0.9, where 1 is the maximum; inactive means score below 0.9;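 further: O4-positive oligodendrocyte migration distance divided by radial glia migration distance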). Put shortly:
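Human fetal cortex-derived neural progenitor spheres (0.3 mm) were plated on poly-D-lysine/laminin in N2 differentiation medium and exposed to 7 concentrations for 120 h, with half-medium renewal at day 3. Oligodendrocyte migration distance was normalized to radial glia migration, relative to DMSO.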

A short description of assay [17]: IUF_NPC2a_radial_glia_migration_120hr: Leibniz Research Institute for Environmental Medicine (IUF) 120-hour Neural Progenitor Cell Migration Assay for Radial Glia Migration (NPC2a) (AID 2284298; active means hit-call score of the fitted dose curve at least 0.9, where 1 is the maximum; inactive means score below 0.9). Put shortly: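 Single 0.3 mm primary human fetal-cortex (GW 16-19) NPC spheres were plated on poly-D-lysine/laminin in N2 differentiation medium and exposed from day 0 for 120 h, half-medium refreshed day 3. Migration distance came from Hoechst nuclei-density imaging, relative to DMSO.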

Assay [18] in a line: IUF_NPC2b_neuronal_migration_120hr: Leibniz Research Institute for Environmental Medicine (IUF) 120-hour Neural Progenitor Cell Migration Assay for Neuron Migration (NPC2b) (AID 2284300; active means hit-call score of the fitted dose curve at least 0.9, where 1 is the maximum; inactive means score below 0.9). Put shortly:
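Primary human fetal cortex neural progenitor spheres (0.3 mm) plated on poly-D-lysine/laminin in N2 differentiation medium, exposed 120 h with half-medium refresh at day 3. TUBB3-stained neuron distance from sphere core, normalized to radial glia migration, versus DMSO.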

Assay [19] is described as follows: IUF_NPC3_neuronal_differentiation_120hr: Leibniz Research Institute for Environmental Medicine (IUF) 120-hour Neuronal Differentiation Assay (NPC3) (AID 2284301; active means hit-call score of the fitted dose curve at least 0.9, where 1 is the maximum; inactive means score below 0.9). Put shortly: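 Neuronal differentiation of primary human neural progenitors measured by high-content imaging: percent TUBB3+ of Hoechst+ nuclei within migrated area at 120 h, seven-point serial dilution plus solvent control, gain or loss relative to DMSO.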

Assay [20] in a line: IUF_NPC4_neurite_length_120hr: Leibniz Research Institute for Environmental Medicine (IUF) 120-hour Neuronal Morphology Assay for Neurite Length (NPC4) (AID 2284302; active means hit-call score of the fitted dose curve at least 0.9, where 1 is the maximum; inactive means score below 0.9). Put shortly: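 Neurons from differentiating human fetal neural progenitor spheres are scored for average neurite length after five days of compound exposure. Fitting uses DMSO as negative control.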
Assay [21] is described as follows: IUF_NPC4_neurite_area_120hr: Leibniz Research Institute for Environmental Medicine (IUF) 120-hour Neuronal Morphology Assay for Neurite Area (NPC4) (AID 2284305). Put shortly:
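Endpoint at 120 h: automated imaging of TUBB3/Hoechst-stained differentiating human neural progenitor spheres, neurite area per neuron from skeletonization. DMSO solvent control, not above 0.1%, set the baseline; medium was half-replaced on day 3.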

Assay [22] can be described thus: IUF_NPC2-5_cytotoxicity_72hr: Cytotoxicity Assessment at 72 hours in the Leibniz Research Institute for Environmental Medicine (IUF) Neural Progenitor Cell Migration and Differentiation Assay for Cytotoxicity (NPC2-5) (AID 2284306).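 Further: LDH release into supernatant measured by resorufin fluorescence marking membrane damage.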 Put shortly: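 Primary human neural progenitor spheres migrate and differentiate on laminin. Compound is present from the start of differentiation, with DMSO kept at or below 0.1%. At 72 h, supernatant LDH is quantified fluorometrically, with values fitted in the positive direction.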

A short description of assay [23]: IUF_NPC2-5_cytotoxicity_120hr: Cytotoxicity Assessment at 120 hours in the Leibniz Research Institute for Environmental Medicine (IUF) Neural Progenitor Cell Migration and Differentiation Assay (NPC2-5) (AID 2284307).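 Further: LDH released into supernatant as membrane damage marker via resorufin fluorescence.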 Put shortly: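 Human fetal neural progenitor spheres (0.3 mm, GW 16-19 cortex) were plated on poly-D-lysine/laminin in N2 differentiation medium and exposed for 120 h, with half-medium refresh at day 3. LDH release into supernatant was read by resorufin fluorescence.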

The nature of assay [24]: IUF_NPC2-5_cell_number_120hr: Cell Number Assessment at 120 hours in the Leibniz Research Institute for Environmental Medicine (IUF) Neural Progenitor Cell Migration and Differentiation Assay (NPC2-5) (AID 2284308; active means hit-call score of the fitted dose curve at least 0.9, where 1 is the maximum; inactive means score below 0.9;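 further: count of Hoechst-stained nuclei in migration zone around plated human neural progenitor spheres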). Put shortly:
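Primary human fetal neural progenitor spheres (GW 16-19, 0.3 mm) plated on poly-D-lysine/laminin in N2 differentiation medium, exposed from day 0 for 120 h with half-medium refresh at day 3; Hoechst-positive nuclei counted in migration area versus DMSO control.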

A short description of assay [25]: IUF_NPC2-5_viability_120hr: Viability Assessment at 120 hours in the Leibniz Research Institute for Environmental Medicine (IUF) Neural Progenitor Cell Migration and Differentiation Assay (NPC2-5) (AID 2284312; active means hit-call score of the fitted dose curve at least 0.9, where 1 is the maximum; inactive means score below 0.9). Put shortly:
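Human fetal (GW 16-19) neural progenitor spheres of 0.3 mm were plated on poly-D-lysine/laminin in N2 differentiation medium and exposed from day 0 for 120 h, with half-medium refresh at day 3. Viability was read as alamar blue resazurin-to-resorufin fluorescence against DMSO.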

Assay [26] is described as follows: IUF_NPC1_cytotoxicity_72hr: Cytotoxicity Assessment at 72 hours in the Leibniz Research Institute for Environmental Medicine (IUF) Neural Progenitor Cell Proliferation Assay (NPC1) (AID 2284332).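 Further: rising LDH signal means more cytotoxicity.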 Put shortly: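 LDH in supernatant, resazurin→resorufin fluorescence (RFU), 72 h exposure, no re-dosing. Cells: primary hNPC spheres, one per well, EGF+FGF medium, 37C/5% CO2, pH 7.2-7.6. Fit: positive direction vs baseline and dynamic range.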

This note sets out measurements from PubChem BioAssay (EPA / NIEHS).

SMILES strings stand for the structures. Records with an inconclusive call do not appear. The source made the active and inactive calls. How the source made its calls, unless noted: active means hit-call score of the fitted dose curve at least 0.9, where 1 is the maximum; inconclusive means response in the unintended direction; inactive means score below 0.9.

Cellular tumor antigen p53 (Homo sapiens), sequence (P04637 whole entry, looked up): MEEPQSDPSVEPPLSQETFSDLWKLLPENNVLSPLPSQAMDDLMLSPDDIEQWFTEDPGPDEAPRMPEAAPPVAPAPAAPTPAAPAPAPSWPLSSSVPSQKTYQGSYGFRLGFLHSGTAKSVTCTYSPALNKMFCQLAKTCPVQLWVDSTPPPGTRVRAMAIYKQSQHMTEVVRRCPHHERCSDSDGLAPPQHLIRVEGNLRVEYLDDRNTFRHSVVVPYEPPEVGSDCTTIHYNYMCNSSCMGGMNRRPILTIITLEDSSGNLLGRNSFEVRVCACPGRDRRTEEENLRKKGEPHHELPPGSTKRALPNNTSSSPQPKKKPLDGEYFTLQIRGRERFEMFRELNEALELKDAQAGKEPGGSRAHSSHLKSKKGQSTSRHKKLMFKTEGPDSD

Take `CCN(C)N=O`: the molecule was called inactive in assay [1], in assay [2], in assay [3], in assay [4], in assay [5] and in [6].

`CNC1(c2ccccc2Cl)CCCCC1=O` (stereo not given): the outcome in assay [1], in assay [2], in [7], in [5], in assay [8] and in [6] was inactive. For the same molecule, the outcome in assay [9], in [10], in assay [12], in assay [13], in assay [14] and in assay [15] was inactive. Moreover, the outcome in assay [16], in assay [17], in [18], in [20], in assay [21] and in assay [22] was inactive. For the same molecule, the molecule was called inactive in assay [24], in [25] and in assay [26]. Also, the concentration at half-maximal activity (AC50) was 34.1 µM (active) in assay [11], 74.2 µM (active) in assay [19] and 1.48 µM (active) in [23].

Usually AC50 stands for the concentration giving half of the maximal activity seen.
